Bioassay records from PubChem.
Hits are enriched below; roughly 3.9% of the tested compounds scored in any of these assays.
esBAF inh – Bmi1 luciferase reporter increase in mESCs, primary screen, esBAF inhibitor project, mouse ES cells, Bmi1 luciferase knock-in, single point. 350,000 tested, 2% active. 24 h; 100% = twice the neutral-well signal. reporter increase, % at 12.5 µM. AID 602393, 2012; in the data active = activation above about 40%; inconclusive = no clear call, values can overlap the other calls;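 also: 0% = median of the plate's neutral control wells and 100% = double that signal; a rise in the Bmi1 reporter signal indicates esBAF inhibition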
HSF1 inhib – HSF1 inhibitors in luciferase reporter cells, primary screen, cell-based, NIH3T3, luminescence; AID 2098, 2009; NIH3T3-HGL HSE-luciferase, MG132-induced, luminescence 8 h; stronger effect = lower value; 300,000 tested, 0.77% active; activity change, negative = inhibition, % at 7.5 µM (by protocol);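 active = more than half of replicate wells show activity change below -50%, luminescence cut by over half; inconclusive = some wells, but at most half, below -50%; inactive = no replicate well below -50%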;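 also: luciferase reports HSF-1 transcriptional activity via heat shock element; 0% = median of DMSO wells and -100% = zero luminescence signal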
Wnt act – Wnt/beta-catenin pathway activators, primary screen, cell-based, plate reader, single point; Wnt/beta-catenin reporter cell assay, activator; activation, % at 9.35 µM; 300,000 tested, 1.2% active; AID 743398, 2014; in the data active = activation above about 30%, passing the limit was not always enough; inconclusive = no clear call, values can overlap the other calls;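 also: 0% = neutral control wells and 100% = positive control wells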
HSF-1 act – HSF-1 activators, primary screen, NIH3T3-HGL cells, MG132 stress, luminescence, single point; NIH3T3-HGL HSF-1 luciferase reporter, 8 h; 100% = twice DMSO control signal; activation, % at 9 µM; 300,000 tested, 1.7% active; AID 504408, 2011;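 active = mean replicate activation of at least 50% with a set share of replicates each reaching 50%; inconclusive = only one of those two conditions met; inactive = mean below 50% and too few replicates reaching it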;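 also: 0% = median of the neutral control wells and 100% = twice that signal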
MITF act – activators of MITF-driven TRPM1 promoter reporter, primary screen, cell-based, SK-MEL-5, luciferase, single point; SK-MEL-5 TRPM1-promoter luciferase, 24 h; % of positive control, neutral wells = 0; activation, % at 12.5 µM; 300,000 tested, 0.75% active;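 active = mean activation of at least 80% with every replicate also reaching 80%; inconclusive = mean reaches 80% but some replicate falls short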;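 also: 0% = neutral control wells and 100% = parthenolide positive control wells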
Starred values were filed as active, the others as inactive; ? = inconclusive; nt = no result given.

SMILES | esBAF inh | HSF1 inhib | Wnt act | HSF-1 act | MITF act
O=C(Nc1ccc(N2CCOCC2)c(Cl)c1)c1cc2ccccc2o1 | 64* | 31 | nt | 55* | 46
CC(C)C#Cc1cnc2c(c1)C(=O)N([C@@H](C)CO)C[C@H](C)[C@H](CN(C)C(=O)Nc1ccccc1)O2 | 1 | nt | nt | nt | nt
COc1cccc(-c2cc(C(=O)NCC3CCCO3)on2)c1 (configuration not stated) | 56* | 3 | 11 | 17 | 41
CCCCC1C(=O)CC[C@H]2[C@@H]1CC(=O)[C@@H]2C/C=C\CCCC(=O)O (some centres not stated) | -3 | 40 | nt | 72* | 18
CCCC(=O)Nc1nc(-c2ccc3c(c2)OCCO3)cs1 | 33 | nt | 25 | nt | 91*
C/C=C/c1ccc2c(c1)O[C@H](CN(C)C(=O)CN1CCOCC1)[C@H](C)CN([C@@H](C)CO)S2(=O)=O | 0 | nt | nt | nt | nt
O=C(CSc1cn(CC(=O)N2CCOCC2)c2ccccc12)N1CCOCC1 | 3 | 3 | 6 | 7 | -8
CCCC(O)C#Cc1cnc2c(c1)C(=O)N([C@H](C)CO)C[C@H](C)[C@H](CN(C)C(=O)Nc1ccc3c(c1)OCO3)O2 (some centres not stated) | 8 | nt | nt | nt | nt
COc1ccc(-c2nc(-c3ccccc3)c(-c3cccs3)[nH]2)cc1OC | -4 | 16 | -6 | 51* | -13
Nc1nc(COC(=O)c2ccco2)nc(Nc2ccccc2)n1 | 48* | nt | 10 | nt | nt
N/C(Cc1ccc([N+](=O)[O-])cc1)=N\OC(=O)c1ccccc1F | ? | 49 | 30 | 66* | 57
O=C(NNc1nc2ccccc2s1)C1CC1 | -2 | nt | nt | nt | -7
O=C(c1cc(-c2ccccc2)on1)N1CCCCCC1 | 55* | 38 | 37* | ? | 141*
CC(=O)c1cccc(NC(=O)NC2CCCCCCC2)c1 | nt | 11 | 0 | 9 | 10
Cc1cc(C(=O)Cn2nc(C(=O)O)c3ccccc3c2=O)c(C)n1-c1ccc(F)cc1 | 48* | -6 | 2 | 8 | 22
O=C(NC1=NCCS1)c1ccc(Cl)cc1 | 44* | 22 | 21 | 35 | nt
Nc1ccc2oc(C3CCCCC3)nc2c1 | nt | -91* | 12 | -93 | 10
c1ccc(-c2nc(-c3ccncc3)no2)cc1 | 39 | 15 | nt | 26 | 75
C(=N\Nc1nc(-c2ccccc2)cs1)/c1cccs1 | nt | 14 | 56* | 24 | 51
O=C(c1ccco1)N1CCN(c2ccc(N3CCCCC3)nn2)CC1 | ? | 11 | 31* | 30 | 99*
C=CCNC(=S)Nc1sc2c(c1C(=O)OCC)CCN(C(=O)OCC)C2 | 1 | 26 | nt | 61* | 6
O=C(CC1CC1)Nc1ccc2c(c1)[C@@H]1C[C@@H](CC(=O)N3CCOCC3)O[C@@H](CO)[C@@H]1O2 | -1 | nt | nt | nt | nt
CN(C)c1ccc2c(c1)[C@H]1C[C@H](CC(=O)NCc3ccccc3F)O[C@H](CO)[C@H]1O2 | 2 | nt | nt | nt | nt
O=C(C[C@@H]1CC[C@@H](NC(=O)Nc2cc(F)ccc2F)[C@@H](CO)O1)NCc1ccc2c(c1)OCO2 | -1 | nt | nt | nt | nt
CCCCOc1ccc(-c2nnc(-c3ccncc3)o2)cc1 | 33 | 13 | 15 | 26 | nt
SMILES | esBAF inh | HSF1 inhib | Wnt act | HSF-1 act | MITF act
COc1cc(Cl)ccc1OCc1cc(C(=O)N2CCCCCC2)no1 | 45* | -1 | 1 | 11 | 22
CCCCC(=O)Nc1ccc(Cl)cc1F | 15 | nt | 6 | nt | nt
COc1ccc(Cc2nc(-c3ccc(Br)o3)no2)cc1OC | 49* | 16 | 12 | 21 | 21
COc1ccccc1/C=C1\SC(=S)N(CCC(=O)Nc2cc(C)on2)C1=O | -45 | 6 | -1 | 9 | -4
CO[C@H]1CC[C@@H]2CCOc3ccc(C#N)cc3C(=O)N(C)[C@@H](C)C(=O)N(C)C[C@H]1O2 | 0 | nt | nt | nt | nt
COc1ccccc1NC(=O)COc1ccc(CO)cc1Cl | 51* | 11 | -3 | 29 | nt
O=C(N[C@H]1CC[C@H](CCNS(=O)(=O)c2ccc(Cl)cc2)O[C@H]1CO)c1cccc(F)c1 | 7 | nt | nt | nt | nt
Cc1cc(C)nc(Nc2n[nH]c(-c3ccc(N)cc3)n2)n1 | 11 | 11 | 47* | 22 | nt
C=CS(=O)(=O)c1c2cc(OC)ccc2nc2ccc(OC)cc12 | nt | nt | 458* | nt | nt
O=C(O)CSc1nc(-c2ccccc2)nc2c1oc1ccccc12 | -5 | -68* | -2 | -74 | -6
O=C(c1cc2ccccc2oc1=O)N(Cc1ccc(F)cc1)C1CCS(=O)(=O)C1 (configuration not stated) | ? | 11 | -6 | 34 | nt
